Screening results from PubChem BioAssay.
Shown are actives, neighbours in structure and some others; about 1.5% of the full set was active somewhere.
NPR1 activator – GC-A (human) enzyme activation; AID 1671463; 370,000 compounds, 0.14% hits; HEK293 GC-A cells, cGMP TR-FRET, EC30 ANP; 0% at EC30 ANP, 100% saturating ANP; P16066; activation, % at 10 µM; in the data active = activation above about 40%
NPR2 activator – GC-B (human) receptor activation; 370,000 compounds, 0.11% hits; AID 1920062; HEK293-GC-B cells, CNP EC30, cGMP TR-FRET; 0% at EC30 CNP, 100% saturating CNP; activation, % at 10 µM; P20594;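 active = activation at 10 µM reaching about 35% in either raw or pattern-adjusted values, limit read from the data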
Neddylation inh – cullin neddylation inhibition; 360,000 compounds, 0.58% hits; inhibition, % at 25 µM; TR-FRET cullin neddylation, biochemical; P61081+Q13564; AID 651699; in the data active = inhibition above about 36%
Target sequence (P61081 whole entry, looked up): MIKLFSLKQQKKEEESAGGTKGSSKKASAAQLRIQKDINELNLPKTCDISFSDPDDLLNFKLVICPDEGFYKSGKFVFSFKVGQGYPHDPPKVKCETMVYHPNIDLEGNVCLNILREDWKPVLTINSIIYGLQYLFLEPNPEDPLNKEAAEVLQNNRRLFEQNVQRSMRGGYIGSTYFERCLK
Target sequence (Q13564 whole entry, looked up): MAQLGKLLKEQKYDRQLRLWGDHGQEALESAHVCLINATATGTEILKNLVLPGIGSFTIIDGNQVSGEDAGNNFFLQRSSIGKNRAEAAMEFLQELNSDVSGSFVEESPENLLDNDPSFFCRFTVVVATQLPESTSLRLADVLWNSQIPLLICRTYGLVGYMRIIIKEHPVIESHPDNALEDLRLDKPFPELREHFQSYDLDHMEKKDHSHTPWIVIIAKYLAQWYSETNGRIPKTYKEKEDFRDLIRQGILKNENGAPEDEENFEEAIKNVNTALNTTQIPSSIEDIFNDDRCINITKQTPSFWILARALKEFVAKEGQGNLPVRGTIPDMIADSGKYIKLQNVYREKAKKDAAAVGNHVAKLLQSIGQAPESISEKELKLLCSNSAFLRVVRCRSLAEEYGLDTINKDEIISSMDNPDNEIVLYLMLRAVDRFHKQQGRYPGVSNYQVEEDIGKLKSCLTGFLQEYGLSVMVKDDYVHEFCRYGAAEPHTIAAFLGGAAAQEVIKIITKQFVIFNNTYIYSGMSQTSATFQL
NadD inh – blocks S. aureus nicotinate mononucleotide adenylyltransferase; purified NadD enzyme, colorimetric absorbance read-out; inhibition, % at 20 µM; 360,000 compounds, 0.78% hits; in the data active = inhibition above about 26%
Neddyl inh conf – confirmation of human cullin neddylation inhibitors; shares compounds with Neddylation inh; TR-FRET cullin neddylation biochemical assay; calls only at 25 µM; 1,800 compounds, 13% hits; in the data active = inhibition above about 40%;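 note: neddylation substrate is the cullin 1 ring ligase complex with SKP2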
Numbers without * were called inactive; i = inactive; nt = not tested or not shown; + = active, no number.

SMILES | NPR1 activator | NPR2 activator | Neddylation inh | NadD inh | Neddyl inh conf
COc1ccc2cc3cc(C(=O)NCCN4CCc5ccccc5C4)sc3nc2c1 | 3 | 1 | 50* | -5 | i
Cc1cc(C)cc(N(C(=O)c2snc(C(N)=O)c2N)C(C(=O)NCC2CCCO2)c2cccs2)c1 (configuration not stated) | -34 | -12 | 43* | 2 | i
Cc1cccc(-c2n[nH]c(=S)n2/N=C/C=C/c2ccco2)c1 | -11 | -10 | 60* | 9 | i
Cc1c(C)n(CCCN(C)C)c2ncnc(Nc3ccccc3)c12 | -66 | -13 | 42* | 0 | i
CC(C)CCn1cnc2c(c1=O)c1nc3ccccc3nc1n2Cc1ccc2c(c1)OCO2 | 39 | 50* | 24 | 1 | nt
O=C(N/N=C/c1ccc(N2CCOCC2)s1)c1ccc(NS(=O)(=O)c2cccs2)cc1 | 0 | -2 | 50* | 5 | +
Cc1cccc(OCC(=O)N/N=C/c2ccc(N(C)C)cc2)c1 | -3 | 1 | 43* | -2 | +
COC(=O)[C@]12C[C@H](CC(=O)N3CCOCC3)C(=O)N(CCc3ccc(OC)c(OC)c3)C1=C[C@H](C1CCCC1)O[C@@H]2C | -3 | 7 | nt | nt | nt
Cc1cccn2c(=O)c3cc(C(=O)N4CCN(Cc5ccccc5)CC4)sc3nc12 | 1 | 0 | 65* | 0 | +
Cn1c(SCc2ccc(Cl)cc2)nnc1-c1ccc2nonc2c1 | -2 | -4 | 42* | -4 | i
CC(C)(C)c1ccc(-c2nnc(SCC3CCCCO3)n2-c2ccc(Cl)cc2)cc1 (configuration not stated) | 1 | -1 | nt | nt | nt
O=C(C=Cc1ccco1)c1ccc([N+](=O)[O-])cc1 | 0 | -6 | -43 | 1 | nt
N#CC1=C(N)Nc2nc3ccccc3n2C1c1ccc(Cl)cc1 (configuration not stated) | 3 | 2 | 43* | 5 | i
N#Cc1ccc(NC(=O)OC2CC3CC2[C@H]2CCCCN2C3)cc1 (some centres not stated) | 3 | 0 | nt | nt | nt
CCCCC[n+]1cccc2c3ccccc3ccc21 | 14 | -7 | nt | 23 | nt
O=[N+]([O-])c1ccc(/C=N/Nc2nc(N3CCCCC3)nc(N3CCCCC3)n2)cc1 | -1 | 0 | -15 | 8 | nt
Cc1ccc(-c2nnc(SCC(=O)c3ccc(O)c(O)c3)n2-c2ccc(Cl)cc2)cc1 | -3 | -1 | nt | nt | nt
O=C1c2cc(Br)ccc2N(Cc2ccc(Br)cc2)S(=O)(=O)C1c1cc(Cl)c(Cl)cc1[N+](=O)[O-] (configuration not stated) | nt | nt | -22 | 32* | nt
Cc1ccc(Cn2cc(COC(=O)Nc3ccc(F)cc3)nn2)cc1 | 5 | 2 | nt | nt | nt
Cc1ccc(C)c(OCC(=O)N/N=C/c2ccc(N3CCOCC3)cc2)c1 | 0 | -5 | 48* | 2 | +
COc1ccc2[nH]c3c(=O)n(N)c(C)nc3c2c1 | -2 | 4 | nt | 1 | nt
COc1cccc(-n2c(SCC(N)=O)nc3c([nH]c4ccccc43)c2=O)c1 | -6 | 2 | -1 | 0 | nt
COc1ccccc1-n1c(-c2ccc(NS(C)(=O)=O)cc2)n[nH]c1=S | 2 | 4 | 41* | -8 | i
COC(=O)[C@]12C[C@H](CC(=O)N3CCN(C(=O)c4ccco4)CC3)C(=O)N(CCc3ccc(OC)c(OC)c3)C1=C[C@H](C(C)(C)C)O[C@@H]2C | 2 | -6 | nt | nt | nt
CCOC(=O)c1cc2c(=O)n3ccccc3nc2n(CCOC)c1=NC(=O)c1ccncc1 | 5 | -4 | 63* | -4 | +
SMILES | NPR1 activator | NPR2 activator | Neddylation inh | NadD inh | Neddyl inh conf
COc1cccc(CNC(=O)[C@H]2CCCN2C(=O)[C@H]2CCCN2C(=O)c2ccc(F)c(C(F)(F)F)c2)c1 | 0 | 3 | nt | nt | nt
CN(C)c1ccc(/C=N/NC(=O)CNC(=O)c2ccco2)cc1 | -7 | -4 | 41* | -8 | +
c1ccc2c(c1)-c1cccc3cncc-2c13 | 1 | -5 | 40* | -3 | i
COC(=O)C/C=C/[C@@H](C)[C@H](NC(=O)OCC(Cl)(Cl)Cl)c1ccc(-c2ccccc2)cc1 | 1 | -11 | nt | nt | nt
O=C(c1ccc(F)cc1)C1CCN(CCCn2c(=O)[nH]c3ccccc32)CC1 | -20 | -8 | nt | nt | nt
CCOc1ccc(/C=N/NC(=O)c2cc3c(OC)cccc3[nH]2)cc1 | 2 | -4 | 43* | 4 | i
COc1cc(C(=O)NC2CCN(C)CC2)ccc1Nc1ncc2c(n1)N(C1CCCC1)CCC(=O)N2C(C)C | nt | nt | 31 | -2 | nt
O=C1NN(c2ccccc2)C(=O)/C1=C/c1ccc(-c2ccc(C(=O)O)cc2)o1 | -10 | -2 | 4 | 8 | nt
COC(=O)c1cc2c(c3c4cc(F)ccc4n(S(=O)(=O)c4cccc(C)c4)c13)C(=O)N(c1ccc(OC)cc1)C2 | -2 | -1 | nt | nt | nt
CCCCCCCCN1C(=O)[C@@H](CC(=O)NCCCOCCCC)C[C@@]2(C(=O)OC)C1=C[C@H](C(C)C)O[C@@H]2C1CC1 | -10 | -4 | nt | nt | nt
CN(C)c1cccc(C(=O)NCCCSc2ccccc2)c1 | 3 | 2 | 49* | -3 | nt
